Hit rate of the full screen: of about 48,000 compounds, about 13,000 (27%) showed an effect of 50% or more. The list shows a part of the results.
test system: Wolbachia pipientis; assay: Anti-Wolbachia Cell-Based Screen; type: functional; design: scale not given: in the data most compounds retested in dose-response had high values; details: 5 µM

Compound | Percent Effect
CC[C@H]1CN2CC[C@H]1C[C@@H]2CNCc1ccc(OC)cc1 | -6.876%
COCCCN1CCCC12CCN(c1ncccn1)CC2.O=C(O)C(F)(F)F | 8.313%
Fc1cnc(N2CCN3C[C@H](Oc4cccnc4)C[C@H]3C2)nc1.O=C(O)C(F)(F)F.O=C(O)C(F)(F)F.O=C(O)C(F)(F)F | 90.39%
CC(Cc1c(F)cccc1F)NC(=O)CN(CC(N)=O)C(C)C (stereo not drawn) | 2.304%
CCc1cnc(N2CC3(CCN(Cc4ccsc4)C3)C2)nc1.O=C(O)C(F)(F)F | 18.1%
O=C(C1CC(=O)N(c2ccccc2)C1)N1CCC2(CC1)OCCO2 (stereo not drawn) | -2.385%
CC(C)N1CCc2c(CN(C)Cc3ccco3)cncc2C1.Cl.Cl.Cl | 5.952%
CCc1noc(CC)c1CC(=O)N1CCCC(N2CCCCC2)C1 (stereo not drawn) | -13.04%
Fc1ccc(CN2C[C@@H](OCc3ccccn3)[C@H]3COC[C@H]32)cc1.O=C(O)C(F)(F)F.O=C(O)C(F)(F)F | 103%
CCS(=O)(=O)N1CCN(CC2CC2)c2ncccc2C1 | 115%
N#Cc1ccc(NCCc2n[nH]c(=O)[nH]2)cc1Cl | -5.304%
O=C(O)C(F)(F)F.O=C(O)C(F)(F)F.O=C(O)C(F)(F)F.c1ccc(CO[C@@H]2CO[C@@]3(CCN(Cc4ccccn4)C3)C2)nc1 | 19.79%
NC(=O)CN1CCCN(C(=O)Cc2ccc(F)c(Br)c2)CC1 | -2.154%
COCCN1C[C@@H](C)[C@@]2(COCCN(C(=O)c3ccncc3)C2)C1.O=C(O)C(F)(F)F.O=C(O)C(F)(F)F | 2.912%
Cc1nc(C)c(CC(=O)N2C[C@@H]3CC[C@H](C2)N(CC2CCC2)C3)c(=O)[nH]1 | -4.383%
CC(C)(C)c1cc(=O)[nH]c(C2(N)CCCC2)n1 | 3.211%
O=C(c1ccoc1)N1CCO[C@@H]2CNC[C@@H]21 | 113.2%
Cc1ccc(CC(=O)N2CCCN(Cc3nccn3C)CC2)cn1 | 118.2%
O=C(CCc1ccsc1)N1CCC(C(=O)O)(c2ccccc2)CC1 | 7.958%
Cl.O=C(NCC(F)(F)F)C1=NOC2(CCCNC2)C1 (stereo not drawn) | 8.664%
Cc1nc(C(C)C)sc1C(=O)N1CCN(C2CN3CCC2CC3)CC1 (stereo not drawn) | 76.14%

Compound | Percent Effect
FC(F)(F)c1cc(-c2cccs2)nc(N2CCN3CCCC3C2)n1 (stereo not drawn) | 58.5%
CC(=O)N1C[C@H]2CCCC(N3CCN(c4ncccn4)CC3)[C@H]2C1.O=C(O)C(F)(F)F.O=C(O)C(F)(F)F (stereo partly drawn) | -9.605%
CN1CCC(N(C)c2ccccc2CNCc2ccco2)CC1 | 13.84%
O=C(O)C(F)(F)F.O=C(O)C(F)(F)F.c1ccc(CN2CCN3C[C@H](Oc4cncnc4)C[C@H]3C2)nc1 | 117.2%
O=C(C[C@H]1[C@H]2CN(Cc3ccncc3)C[C@@H]12)N1CCCC1.O=C(O)C(F)(F)F.O=C(O)C(F)(F)F | 16.46%
O=C(NC[C@H]1C[C@@H]2CCN1C[C@@H]2CN1CCCCC1)c1ccco1 | 3.904%
CN1CCN([C@@H]2CN(C(=O)c3ccnnc3)[C@@H]3CCCO[C@H]23)CC1 | -8.561%
CSC1(CNC(=O)NC(C)Cc2cccc(F)c2)CCOCC1 (stereo not drawn) | -4.564%
Cc1ccnc(NCCNC(=O)C2CC3(CCNCC3)CN2C)c1 (stereo not drawn) | 2.033%
CCn1cncc1Cn1ncc2ccccc2c1=O | 88.95%
Fc1cccc(O[C@@H]2C[C@H]3CN(Cc4ccccn4)CCN3C2)c1.O=C(O)C(F)(F)F.O=C(O)C(F)(F)F | -1.961%
CN1CCC2(CCN(C(=O)c3cccnc3)C2)C1 (stereo not drawn) | 103.3%
NC(=O)CC1CC2(CCNCC2)c2cc(F)ccc21.O=C(O)C(F)(F)F (stereo not drawn) | 111.2%
COc1cc(C2(C(=O)NCCn3ccnc3)CCCC2)ccc1C | 17.74%
CCc1noc(CN2CCN(C(=O)Cc3ccc(F)cc3)CC2)n1 | -6.192%
COCC1CC2(CCN(c3cc(OC)ncn3)CC2)CN1C(C)C.O=C(O)C(F)(F)F (stereo not drawn) | 103.7%
Cn1cc(N2C(=O)CC[C@@H]3[C@H]2CCN3Cc2ccncc2)cn1.O=C(O)C(F)(F)F.O=C(O)C(F)(F)F | -8.311%
COc1cc(CNCC(O)c2ccc(F)c(F)c2)cc2c1OCO2 (stereo not drawn) | -3.918%
Cc1noc(C)c1C(=O)N1CCC2(CC1)c1nc[nH]c1CCN2C | 14.77%
COc1cc(CNC(C)Cn2cccn2)cc(Cl)c1OC.Cl (stereo not drawn) | 86.44%
Cc1cc(CC(=O)N2CCN(C)[C@@H]3CS(=O)(=O)C[C@@H]32)ccc1F | -18.64%

Compound | Percent Effect
Cc1cc(C)n2nc(C(=O)N[C@H]3C[C@H]4CN(C)CCN4C3)cc2n1 | -14.62%
COc1ccc(-c2ccccc2CCN)c(OC)c1 | 16.22%
CNC(=O)CN1C(=O)CCC12CCCN(Cc1ccccn1)C2 (stereo not drawn) | -6.812%
Cc1csc(C2(NCC(O)COC(C)C)CCCC2)n1 (stereo not drawn) | -1.656%
CC(C)NC(=O)C1CCC2(CCNCC2)C1 (stereo not drawn) | -35.43%
CCc1noc(CC)c1CC(=O)N1CCN(C(C#N)C(C)C)CC1 (stereo not drawn) | -3.422%
COc1ncccc1CN1CC[C@H]2O[C@H](c3nnc(C)o3)CC[C@H]21 | -0.9405%
CNC(=O)c1ccc2c(c1)C1(CCN(CC(C)C)CC1)C(=O)N2.O=C(O)C(F)(F)F | -7.062%
Cc1noc(C)c1C(=O)N1CCOC2(COCCN(C(C)C)C2)C1.O=C(O)C(F)(F)F (stereo not drawn) | 90.48%
CNCC[C@H]1CC(C)(C)Oc2ccc(C)cc21 | 99.82%
CCc1nc(CN2CCN(C(=O)Cc3c(C)noc3C)CC2)cs1 | 0.6841%
CN(C[C@H]1CN2CC[C@H]1C[C@@H]2CNC(=O)c1ccco1)c1ccccc1 | -3.253%
CN1CCN([C@H]2COC[C@@H]3CN(Cc4cccnc4)C[C@@H]32)CC1 | 3.012%
CN(C)C(=O)CN1CCOCC2(C1)CN(c1ncccn1)CCO2.O=C(O)C(F)(F)F (stereo not drawn) | 101.1%
Cc1c(CC(=O)N2CCN(CC(F)(F)F)CC2)nnn1-c1ccccc1 | -7.021%
CCS(=O)(=O)NC[C@]12COC[C@H]1CN(Cc1ccccn1)C2.O=C(O)C(F)(F)F.O=C(O)C(F)(F)F | 3.316%
Oc1cccc2ccc(CN3CCC4(CCNCC4)C3)nc12 | 2.778%
Cc1cccc(CN2C(=O)C[C@H]3[C@@H]2CCN3Cc2ccco2)n1.O=C(O)C(F)(F)F.O=C(O)C(F)(F)F | 95.2%
COc1cccc(CN2CCN3C(=O)NC[C@H]3C2)n1 | 7.899%
Cn1ccnc1CN1CC[C@H]2CO[C@H](CNc3ncccn3)[C@H]2C1.O=C(O)C(F)(F)F.O=C(O)C(F)(F)F.O=C(O)C(F)(F)F | 100.8%
O=C1NC[C@H]2CN(Cc3ccccn3)CCN12 | -1.346%

Compound | Percent Effect
CC1CN(C)CCN1C(=O)COc1cccc(Oc2ccccn2)c1 (stereo not drawn) | 82.16%
CCN1CCC2(COCc3c(C)nc(N4CCOCC4)nc32)C1 (stereo not drawn) | 5.011%
Cc1cc(C(=O)NCC(=O)N2CCOCC2)nn1C(C)(C)C | 90.04%
CNC(=O)C1CCC2(CCNCC2)C1.O=C(O)C(F)(F)F (stereo not drawn) | 1.559%
O=C(O)C(F)(F)F.O=C(O)C(F)(F)F.O=C(O)C(F)(F)F.c1ccc(CN2CC[C@@H]3[C@@H](CO[C@@H]3CNc3ncccn3)C2)nc1 | 94.77%
Clc1cncc(N2CCN(Cc3ccon3)CC2)n1 | 98.12%
COc1cc2nc(NCc3ccc(C)nc3)nc(N)c2cc1OC | 15.36%
O=C(CCc1cscn1)N1CCC(C(=O)O)(c2ccccc2)CC1 | -1.592%
COCCN1C(=O)C2(CCN(CC3CC3)CC2)c2ccccc21.O=C(O)C(F)(F)F | 100.2%
O=C(N[C@@H]1CN(Cc2ccccn2)[C@@H]2COC[C@@H]21)C1CCC1.O=C(O)C(F)(F)F | -10.37%
c1ccc(CNc2ncc(CN3CC[C@H]4CC[C@@H](C3)N4)cn2)cc1 | -14.93%
C[C@@H]1CN(C2CCOC2)C[C@]12CCN(Cc1cccnc1)C2=O.O=C(O)C(F)(F)F.O=C(O)C(F)(F)F (stereo partly drawn) | -21.11%
O=C(O)C(F)(F)F.O=C(O)C(F)(F)F.c1cnc(N2CCC3(COCCN(CC4CC4)C3)C2)nc1 (stereo not drawn) | -6.749%
CC(C)[C@@H]1CN(C(=O)C2(c3ccccc3)CCN(C)CC2)C[C@H]1C(=O)O | 1.772%
O=S1(=O)C[C@@H]2[C@H](C1)N(Cc1ccoc1)CCN2Cc1ccncc1 | -1.69%
CCCc1nc(N2CCCC3(CCNC3)C2)c2cnn(C)c2n1 (stereo not drawn) | -0.0368%
CC[C@H](C)[C@@H](CO)NC(C)Cc1ccc(F)cc1 (stereo partly drawn) | 95.88%
O=C(NCC(=O)N1CCC2(CC1)OCCO2)c1ccoc1 | 92.23%
O=C(CC[C@@H]1CCCN2CCCC[C@H]12)NCCc1cc(O)ncn1 | -16.08%
CC(C)NC(=O)[C@H]1C[C@H]2NCCO[C@@H]2C1 | 34.99%

From ChEMBL document CHEMBL3988442, “University of Dundee, Small-Polar-MMV Screening Library” (2021)
